From PubChem BioAssay AID2314 (National Center for Advancing Translational Sciences (NCATS), 2010)
Several values for one entry are separate records, joined by “and”; a condition that tells them apart may be missing. Identical values can stand only once. Hit rate of the full screen: of about 300,000 compounds, about 37,000 (12%) were called active. The sample holds actives, similar compounds and a random draw of the others, so the mix is not that of the screen. Values without a mark were called inactive. Rule as the data show it: active = max response mostly above about 13% (no sharp cut-off); inactive = mostly below about 14%.

Experiment: Cycloheximide Counterscreen for Small Molecule Inhibitors of Shiga Toxin; also: read at 38.3 µM for the half of the compounds with a filed dose; 0% is about no effect
Conditions: cell reporter, cycloheximide protein synthesis inhibition counterscreen; stronger effect = higher value

Row | Compound | max response
1 | Cc1nn2cc(-c3ccc(Cl)cc3)cnc2c1Br | 23.7% (active)
2 | Cc1cc(=O)n2[nH]c(-c3cccc(Cl)c3)cc2n1 | 6.54%
3 | O=C(NNC(=S)NC1CC2CCC1C2)c1ccc(Cl)cc1 (configuration not stated) | 11.9% (active)
4 | CCn1cc(CN2CCC(C(=O)Nc3cccc(-c4cccc(Cl)c4)c3)CC2)c(C)n1 | -9.71%
5 | O=C(/C=C/c1ccc(F)cc1)Nc1cccc(S(=O)(=O)Nc2cccc(C(F)(F)F)c2)c1 | -2.37%
6 | CCNC(=O)Nc1ccc(S(=O)(=O)Nc2cnc(C)nc2C)cc1 | -7.45%
7 | CN(C)Cc1c(O)ccc2c(=O)c(-c3ccccc3Cl)coc12 | 1.67%
8 | Cc1c(CCC(=O)N[C@@H](CC(C)C)C(=O)O)c(=O)oc2c(C)c3oc4c(c3cc12)CCCC4 | -2.26%
9 | CC1CCN(S(=O)(=O)c2ccc(NC(=O)C3CC(=O)N(c4ccccc4)C3)cc2)CC1 (configuration not stated) | -2.49%
10 | Cc1ccc(NC(=O)Nc2cccc(C(F)(F)F)c2)nc1 | 9.81%
11 | O=C(NCc1ccccc1)c1onc(CSc2nc3ccccc3[nH]2)c1C(=O)NCc1ccccc1 | -0.0609%
12 | O=S(=O)(Cc1noc(-c2ccc(OC(F)(F)F)cc2)n1)c1ccc(F)cc1 | 22.3% (active)
13 | CCCCNC(=S)NNC(=O)c1cc(C)on1 | -1.9%
14 | O=C(Oc1cccc(C(=S)N2CCOCC2)c1)c1cccc(Cl)c1 | -0.347%
15 | COc1ccccc1C(=O)N1CCN=C1SCc1cccnc1 | 0.58%
16 | O=C(COC(=O)C1CC2C=CC1C2)Nc1ccccc1 (configuration not stated) | 27.3% (active)
17 | O=C(O)CSc1nccc2ccccc12 | 2.48%
18 | Cc1cc(C(=O)NNC(=S)Nc2ccccc2C)cs1 | 34.5% (active)
19 | O=C(CN1CCC(NC(=O)C2CC2)CC1)Nc1ccccc1[N+](=O)[O-] | 7%
20 | COc1ccc(/C=N\NC(=O)c2sc(N)nc2C)cc1OC | 16.4% (active)
21 | CCOc1ccc(S(=O)(=O)N2CCCC(C(=O)N3CCC(C(N)=O)CC3)C2)cc1Cl (configuration not stated) | 23.5% (active)
22 | S=C(Nc1ccc(Br)cc1Cl)NC1CCN(Cc2ccccc2)CC1 | -4.37%
23 | COc1ccc(OC)c(NC(=O)C2CCCN2S(=O)(=O)c2cccc3nsnc23)c1 (configuration not stated) | 12.5%
24 | COc1ccc(-c2cc(=O)oc3cc(OCC(=O)N[C@@H](Cc4c[nH]c5ccccc45)C(=O)O)ccc23)cc1 | 0.573%
25 | O=C(NC1CCCC1)C(c1ccco1)N(C(=O)c1ccco1)c1ccc(F)cc1 (configuration not stated) | -3.92%

Row | Compound | max response
26 | Cc1ccc(C)c(NC(CC(=O)c2ccccc2)C(=O)OCC(=O)c2cccs2)c1 (configuration not stated) | -1.02%
27 | O=C(O)CCn1cc(/C=C/C(=O)c2ccc(Cl)cc2)c(-c2cccc(Br)c2)n1 | 0.455%
28 | COc1ccccc1N=Nc1c(O)[nH]c(=S)[nH]c1=O | 18.5% (active)
29 | CC(C)(C)OC(=O)N/N=C/c1cn(-c2ccccc2)nc1-c1cccnc1 | 17%
30 | Cc1ccc(NC(=O)CN2CCc3ccccc3C2)cc1C | 18%
31 | CN(CC(=O)Nc1c(Cl)cccc1Cl)C(=O)c1ccncc1 | -0.763%
32 | COCCN(CCOC)S(=O)(=O)c1ccc(/C(O)=C(\C#N)c2nc3ccccc3[nH]2)cc1 | 12.2% (active)
33 | COc1ccccc1OCc1ccc(C(=O)N2CCN(C)CC2)o1 | 1.3%
34 | CN(C(=O)COc1ncnc2c1cnn2-c1ccccc1)C1CCCCC1 | 2.25%
35 | COCCNc1ncnc2c1nc1n2CCCC1 | -3.81%
36 | CCc1nc(Nc2ccc(NC(C)=O)cc2)c2oc3ccccc3c2n1 | -3.08%
37 | CCNS(=O)(=O)c1ccc(NC(=O)Nc2cccc(OC)c2)cc1 | 10.4%
38 | COc1ccc(C2CC(c3cccs3)=NN2C(=O)COC(=O)c2cc3ccccc3cc2O)cc1OC (configuration not stated) | -1.77%
39 | CC(NCC(=O)Nc1cc(Cl)cc(Cl)c1)c1ccccc1 (configuration not stated) | -2.23%
40 | Cc1cc(NC(=O)CSc2nc3c(cc2C#N)CCCCC3)no1 | 14.6% (active)
41 | COc1ccc(NC(=S)NCCNC(C)=O)cc1 | 0.644%
42 | O=C(c1ccc(S(=O)(=O)N2CCOCC2)cc1)N1CCN(c2ccccc2)CC1 | -2.23%
43 | COc1ccccc1Nc1nc(N)nc(CN(C)C2CCCCC2)n1 | -1.19%
44 | COc1cccc(S(=O)(=O)NCc2ccc(C(=O)NCc3ccccn3)cc2)c1 | 1.45%
45 | COc1cccc(OC)c1C(=O)Nc1ccc2c(c1)n(C)c(=O)n2C | -0.414%
46 | CC(C)[C@H](NC(=O)N1CCn2c1nc1ccccc12)C(=O)NCCc1ccccc1 | 11.9%
47 | NC(=O)c1nsc(C(=O)N(CCCN2CCOCC2)C(C(=O)NC2CCCCC2)c2ccc(Cl)cc2)c1N (configuration not stated) | 0.533%
48 | O=C(CSc1nnnn1-c1ccc2c(c1)CCC2)Nc1ccc2c(c1)OCCO2 | 22.4% (active)
49 | COc1ccc(OC)c(NC(=O)CSc2nc(-c3ccccc3)cc(=O)[nH]2)c1 | -6.47%
50 | C=CCN1C(=O)C(O)(CC(=O)c2ccc(Cl)cc2)c2ccccc21 (configuration not stated) | -1.68%

Row | Compound | max response
51 | CCCCC[C@H]1CN(C2CCCCC2)C(=O)[C@@H]1CC(=O)NCc1ccc(OC)cc1 | -1.9%
52 | O=C(CCc1c[nH]c2ccccc12)NCCOc1ccccc1 | 25.1%
53 | OC(COc1ccc(F)cc1Cl)CN1CCc2ccccc2C1 (configuration not stated) | -2.68%
54 | O=C(COc1ccc(S(=O)(=O)N2CCCCC2)cc1)NCc1ccccn1 | 0.485%
55 | COc1ccc(NC(=O)CN(C)S(=O)(=O)c2ccccc2)cc1OC | -1.84%
56 | COc1cccc(Nc2nnc(SCC(=O)N3CC(=O)Nc4ccccc43)s2)c1 | -2.67%
57 | COc1ccc(-n2nnnc2SCc2nc(N)nc(N3CCOCC3)n2)cc1 | -3.81%
58 | O=[N+]([O-])c1ccccc1S(=O)(=O)Nc1cccc2cccnc12 | 10.3% and 10.1% and -3.71%
59 | Cc1cccc(NC(=O)CSCC(=O)Nc2nnc(C3CC3)s2)c1 | 6.4%
60 | CCN(CC)S(=O)(=O)c1ccc(NC(=O)CN(c2cccc(F)c2)S(C)(=O)=O)cc1 | -1.18%
61 | CC(=O)N1C(=O)C2(Nc3ccccc3N2)c2ccccc21 | -2.2%
62 | Cc1ccc2nc(-c3ccccn3)cc(C(=O)Nc3ccc4c(c3)OCO4)c2c1 | 20.8%
63 | COc1cccc(OCc2nnc3n2N=C(c2ccccc2)C(CC(=O)O)S3)c1 (configuration not stated) | 9.69%
64 | CCC(=O)N1CCCc2ccccc21 | -1.65%
65 | C[C@H]1CCC[C@@]2(C)CCCC[C@]12O | 12.1%
66 | O=C(NCCc1ccccc1)c1ccc2c(c1)N(Cc1ccccc1)CCS2 | 38.6% (active)
67 | C/C(CC(=O)NC(C)(C)C)=N\NC(=O)c1ccco1 | 40.4% (active)
68 | O=C(CSc1nnc(SCc2ccc(Cl)cc2)s1)N/N=C/c1ccccc1Cl | 12.5% (active)
69 | CCOC(=O)N1CCC(NC(=O)CCc2ccccc2)CC1 | 1.36%
70 | CC(C)N(Cc1ccccc1)C(=O)COC(=O)c1cnccn1 | -3.2%
71 | CC(C)CC(=O)NC(=S)NCc1ccccc1 | 3.76%
72 | Nc1ccc(-c2nnc(-c3ccccc3)o2)cc1 | 51.7% (active)
73 | CCOC(=O)C1CCN(C(=O)Cn2nc(C)c3c(C)n(-c4ccccc4)nc3c2=O)CC1 | -0.326%
74 | CCn1cc(C(=O)Nc2cc(C)ccc2C)c(=O)c2ccc(C)nc21 | 7.8%
75 | C=CCc1cc(S(=O)(=O)c2ccc(O)c(CC=C)c2)ccc1O | -2.33%

Row | Compound | max response
76 | C[C@@H]1C[C@@H]2O[C@H]2/C=C\C=C\C(=O)Cc2c(Cl)c(O)cc(O)c2C(=O)O1 | 8.16% (active)
77 | Cc1cc(-n2nc(C)cc2C)n2nc(C)c(-c3ccccc3)c2n1 | -1.22%
78 | Cc1ccc(/C=C2\CCn3c2nc2cc(C(=O)O)ccc2c3=O)c(C)c1 | 8.18%
79 | COc1ccc(S(=O)(=O)N2CCSCC2)cc1 | -2.78%
80 | OC(CNCCc1ccc(Cl)cc1Cl)COc1ccccc1 (configuration not stated) | -1.8%
81 | COc1ccc(Cl)cc1-n1c(C)cc(C(=O)OCC(=O)N2CC(=O)Nc3ccccc32)c1C | 0.969%
82 | CCOC(=O)C1(CCOc2ccccc2)CCN(Cc2ccc(C#CCCO)cc2)CC1 | -3.24%
83 | CCOc1ccccc1-c1cc(C(=O)N/N=C(\C)c2cccnc2)c2ccccc2n1 | -1.08%
84 | CN(C(=O)Nc1ccc(Cl)cc1)n1cnc2ccccc2c1=O | 3.38%
85 | CC(=O)c1ccc(S(=O)(=O)N(C)CCCC(=O)N(C)Cc2ccccc2F)cc1 | 2.54%
86 | NS(=O)(=O)c1ccc(NC(=O)COC(=O)c2cc3ccccc3oc2=O)cc1 | 10.3% (active)
87 | N/C(=N\OC(=O)CCc1ccccc1)c1ccc(Cl)cc1 | 24.7% (active)
88 | Cc1cc(NC(=O)c2cnn3cccnc23)n(-c2ccccc2)n1 | 0.387%
89 | O=C1C(=O)N(CC2COc3ccccc3O2)c2ccccc21 (configuration not stated) | -1.34%
90 | COc1cccc(CNS(=O)(=O)c2csc(C(N)=O)c2)c1 | -4.05%
91 | Cn1c(CCC(=O)OCC(=O)NCc2ccccc2Cl)nc(=O)c2ccccc21 | -1.91%
92 | CN(C)/C=N/c1cc(=O)n(C)c(=O)n1CC1CC1 | -3.74%
93 | Cn1c(N)c(C(=O)COC(=O)c2cnc(Cl)c(Cl)c2)c(=O)n(C)c1=O | -2.82%
94 | O=C(c1cc(S(=O)(=O)N2CCOCC2)ccc1Cl)N1CCOCC1 | -3.17%
95 | COC(=O)c1cc(NC(=O)c2ccco2)ccc1N1CCOCC1 | -1.96%
96 | Cc1ccc(-n2nc3c(=O)n(C(C)C(=O)NCc4ccc5c(c4)OCO5)nc(C)c3c2C)cc1 (configuration not stated) | 7.33%
97 | CC1CCCC(C)N1C(=O)CSc1nnnn1C1CCCC1 (configuration not stated) | 25.7% (active)
